These results are taken from PubChem BioAssay (Tox21).

Inconclusive results are not listed. Active and inactive are the calls of the source. Calls come from the whole dose curve; as a rule, active = well fitted cell-killing curve with a large enough effect in the repeat runs; inconclusive = weak or mixed curves, or effect the other way; inactive = flat fitted curve, though single readings scatter.
% is set by controls: 0 for no effect and ±100 for the full control effect; potency is the fitted concentration of half-maximal effect.

A short description of this experiment: qHTS assay to identify small molecule that activate the aryl hydrocarbon receptor (AhR) signaling pathway - cell viability counter screen (AID 743086).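 For viability change, negative = cytotoxic: HepG2 liver cells carrying the AhR DRE luciferase reporter.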 Note: nearly all actives have a fitted effect of over 45% in size. The settings on record: HepG2-AhR-luc viability, CellTiter-Fluor, 24 h; series mostly up to 70.3 µM; viability change, negative = cytotoxic: at the top concentration. An excerpt: U.S. Tox21 Program National Center for Advancing Translational Sciences [NCATS] NIH Chemical Genomics Center [NCGC] U.S. Environmental Protection Agency [EPA] National Institutes of Environmental Health Sciences [NIEHS] National Toxicology Program [NTP] U.S. Food and Drug Administration [FDA] Tox21 Assay overview: The Aryl hydrocarbon Receptor (AhR), a member of the family of basic helix-loop-helix transcription factors, is crucial to adaptive responses to environmental changes. AhR mediates cellular responses to environmental pollutants such as aromatic hydrocarbons through induction of phase I and II enzymes but also interacts with other nuclear receptor signaling pathways A cell based HepG2-AhR-luc assay (HG2L7.5c1 cell line, developed by Dr. Michael S. Denison, University of California at Davis) was used to assess the activation of AhR. HepG2 (human hepatocellular carcinoma) cells were stably transfected with an Ah receptor-responsive firefly luciferase reporter gene plasmid containing 20 dioxin responsive elements and luciferase reporter gene. Increased luciferase activity can be used to identify the compounds that induce AhR activation. The cytotoxicity of the compounds screened against the HepG2-AhR-luc cell line was tested in parallel by measuring the cell viability using CellTiter-Fluor assay in the same wells.
Tox21 Assay Protocol Summary: 4000 cells in 5 uL/well were dispensed into white wall/solid bottom 1536-well plates using a Multidrop Combi (Thermo Fisher Scientific Inc., Waltham, MA) dispenser. After the assay plates were incubated at 37C for 5 h, 23 nL of compound or DMSO vehicle was transferred to the assay plates by a pintool station (Kalypsys, San Diego, CA). The plates were incubated at 37C for 24 hr. For cell viability measurement, 1 ul/well of CellTiter-Fluor reagent (Promega, Madison, WI) was added into the assay plates using a Flying Reagent Dispenser (FRD) (Aurora Discovery, CA),and then the assay plates were incubated at 37C for 30 min. The fluorescence intensity in the plates was measured using a ViewLux plate reader (PerkinElmer, Shelton, CT), followed by the addition of 4 uL of ONE-Glo Luciferase Assay reagent (Promega) using an FRD (Aurora Discovery). After the assay plates were incubated at room temperature for 30 min, luminescence intensity was measured using a ViewLux plate reader (Perkin Elmer).
For orientation: Quantitative high-throughput screening tests each substance at several concentrations.
`CCOC(=S)SSC(=S)OCC`: the Potency result was “inactive”.
For `O=CNc1ccccc1`, the “viability change, negative = cytotoxic” value is 2.27% [at 95 µM] (inactive).
The same measure, in the same setting: as for `CC(C)CC=O`, the figure is -2.08% (inactive).
With `CCc1nn(C2CCCCC2)c2cc(C3(C#N)CCC(C(=O)O)CC3)ccc12` (stereo not given), the Potency is 24.3 µM (active).
Take `CCOC(=O)C1=NN(c2ccccc2)C(=O)C1`: the “viability change, negative = cytotoxic” value was 10.6% (inactive).
Consider `Cc1ccc(O)c([C@H](CCN(C(C)C)C(C)C)c2ccccc2)c1`, for which the “viability change, negative = cytotoxic” value was -7.38% (inactive).
Still for that read-out and setting: to `SC1CCCC1` belongs 1.76% (inactive); to `CCC(=O)OC(C)(C)C1CC=C(C)CC1` (stereo not given), 8.18% (inactive); to `COC(=O)CSc1cc(N=c2sc(=O)n3n2CCCC3)c(F)cc1Cl`, 6.28% (inactive).
Same read-out and setting: as for `CC(C)(C)C(=O)OCOP(=O)(COCCn1cnc2c(N)ncnc21)OCOC(=O)C(C)(C)C`, the figure is -0.576% (inactive); as for `COc1ccc([C@@H]2Sc3ccccc3N(CCN(C)C)C(=O)[C@@H]2OC(C)=O)cc1`, 1.68% (inactive); as for `O=C1CCCCCO1`, 9.63% [at 95 µM] (inactive).
Take `CC(=O)SCc1ccco1`: the “viability change, negative = cytotoxic” value is -1.16% (inactive).
As for `CC(C)c1ccccc1C(C)C`, the “viability change, negative = cytotoxic” value is -2.2% (inactive).
On to `C=CC(C)(CCC=C(C)C)OC(=O)c1ccccc1` (stereo not given), for which the “viability change, negative = cytotoxic” value was -3.31% (inactive).
Take `CN(C)CCCOc1nn(Cc2ccccc2)c2ccccc12`: the “viability change, negative = cytotoxic” value was -1.04% [at 32.5 µM] (inactive).
The same measure, in the same setting: to `Cc1ccc(C)o1` belongs -3.98% [at 95 µM] (inactive).
On to `CNS(=O)(=O)Cc1ccc2[nH]cc(CCN(C)C)c2c1`, for which the “viability change, negative = cytotoxic” value was -0.891% (inactive).
On the same count and under the same terms, as for `CCCCCC/C=C/C=O`, the figure is 4.56% (inactive); as for `O=C=NC1CCC(CC2CCC(N=C=O)CC2)CC1` (stereo not given), -3.55% (inactive); as for `O=C(O)Cn1c(C(=O)Nc2nc(-c3ccccc3Cl)cs2)cc2ccccc21`, 3.25% (inactive).
The same measure, in the same setting: as for `Cl/C(=C\n1cncn1)c1ccc(Cl)cc1Cl`, the figure is -7.59% (inactive); as for `Cc1ncsc1CCO`, -6.69% (inactive); as for `CCOC(=O)CC(C)C`, 7.86% (inactive).
`O=C1c2cccc(O)c2C(=O)c2c(O)cc(CO)cc21`: the “viability change, negative = cytotoxic” value is -10.5% (inactive).
On the same count and under the same terms, to `CCCCCCCCCC=O` belongs 7.35% (inactive); to `CCCc1ccccc1`, 0.352% (inactive); to `N#CCCNCCC#N`, 17.7% [at 95 µM] (inactive).
The same measure, in the same setting: to `CC(C)(C)c1cc(CO)cc(C(C)(C)C)c1O` belongs -1.79% [at 95 µM] (inactive); to `CC(C)=CCCC(C)CC=O` (stereo not given), 0.703% (inactive); to `C=CC[N+]1([C@H]2C[C@H]3[C@@H]4CC[C@H]5C[C@H](OC(C)=O)[C@@H](N6CCCCC6)C[C@]5(C)[C@H]4CC[C@]3(C)[C@H]2OC(=O)CC)CCCCC1`, -5.2% (inactive).
The same measure, in the same setting: to `CC(=O)N(O)CCCCCNC(=O)CCC(=O)N(O)CCCCCNC(=O)CCC(=O)N(O)CCCCCN` belongs 10.9% [at 32.5 µM] (inactive); to `CC(=O)/C(C)=C/C1C(C)=CCCC1(C)C` (stereo not given), 19.2% (inactive); to `CCCCCCOC(=O)CCC`, -1.56% (inactive).
Take `C1=Cc2ccccc2C1`: the “viability change, negative = cytotoxic” value is 0.571% (inactive).
Same read-out and setting: to `O=c1[nH]cnc2ccccc12` belongs -6.34% [at 95 µM] (inactive).
`O=C(c1ccccc1)c1ccc2n1CCC2C(=O)O` (stereo not given): the Potency result is “inactive”.
For `Oc1ccc(Cc2ccccc2)cc1`, the “viability change, negative = cytotoxic” value was -3.62% (inactive).
Still for that read-out and setting: to `O=C(NS(=O)(=O)/C=C/c1cccs1)c1ccc(F)cc1Br` belongs -2.58% (inactive); to `CN(C)CC/C=C1\c2ccccc2COc2ccccc21`, -9.79% (inactive).
